Experiment [1] addresses Sphingosine kinase 1 (Homo sapiens) (UniProt Q9NYA1). The conditions noted are these: at 1 µM.
Experiment [2] deals with T1, Sphingosine kinase 2 (Homo sapiens) (UniProt Q9NRA0).
T1 sequence (whole entry): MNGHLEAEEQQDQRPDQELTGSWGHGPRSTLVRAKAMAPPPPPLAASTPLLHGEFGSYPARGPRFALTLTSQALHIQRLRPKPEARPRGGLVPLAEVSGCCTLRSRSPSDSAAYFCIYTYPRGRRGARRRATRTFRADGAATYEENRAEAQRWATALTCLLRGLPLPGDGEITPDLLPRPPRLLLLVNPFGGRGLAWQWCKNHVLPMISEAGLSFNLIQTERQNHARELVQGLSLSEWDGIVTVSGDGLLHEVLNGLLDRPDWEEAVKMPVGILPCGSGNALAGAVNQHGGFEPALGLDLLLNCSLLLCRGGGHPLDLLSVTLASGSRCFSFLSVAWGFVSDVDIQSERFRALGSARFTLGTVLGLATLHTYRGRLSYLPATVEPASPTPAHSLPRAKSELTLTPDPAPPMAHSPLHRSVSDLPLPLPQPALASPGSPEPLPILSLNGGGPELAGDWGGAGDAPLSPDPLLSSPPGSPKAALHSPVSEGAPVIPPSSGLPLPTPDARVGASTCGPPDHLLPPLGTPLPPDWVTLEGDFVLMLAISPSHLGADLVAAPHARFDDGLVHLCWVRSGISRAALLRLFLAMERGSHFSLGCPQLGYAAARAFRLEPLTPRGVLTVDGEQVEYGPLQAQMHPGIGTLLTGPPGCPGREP
The note with it: at 0.1 µM.

The target of experiment [3] is T1, Sphingosine kinase 2 (Homo sapiens). The note with it: at 1 µM.
Experiment [4] addresses Casein kinase II subunit alpha (Homo sapiens) (UniProt P68400). The conditions noted are these: at 0.1 µM.
Experiment [5] shares this target. The conditions noted are these: at 1 µM.
Experiment [6] addresses T2, Inhibitor of nuclear factor kappa-B kinase subunit alpha (Homo sapiens) (UniProt O15111).
T2 sequence (whole entry): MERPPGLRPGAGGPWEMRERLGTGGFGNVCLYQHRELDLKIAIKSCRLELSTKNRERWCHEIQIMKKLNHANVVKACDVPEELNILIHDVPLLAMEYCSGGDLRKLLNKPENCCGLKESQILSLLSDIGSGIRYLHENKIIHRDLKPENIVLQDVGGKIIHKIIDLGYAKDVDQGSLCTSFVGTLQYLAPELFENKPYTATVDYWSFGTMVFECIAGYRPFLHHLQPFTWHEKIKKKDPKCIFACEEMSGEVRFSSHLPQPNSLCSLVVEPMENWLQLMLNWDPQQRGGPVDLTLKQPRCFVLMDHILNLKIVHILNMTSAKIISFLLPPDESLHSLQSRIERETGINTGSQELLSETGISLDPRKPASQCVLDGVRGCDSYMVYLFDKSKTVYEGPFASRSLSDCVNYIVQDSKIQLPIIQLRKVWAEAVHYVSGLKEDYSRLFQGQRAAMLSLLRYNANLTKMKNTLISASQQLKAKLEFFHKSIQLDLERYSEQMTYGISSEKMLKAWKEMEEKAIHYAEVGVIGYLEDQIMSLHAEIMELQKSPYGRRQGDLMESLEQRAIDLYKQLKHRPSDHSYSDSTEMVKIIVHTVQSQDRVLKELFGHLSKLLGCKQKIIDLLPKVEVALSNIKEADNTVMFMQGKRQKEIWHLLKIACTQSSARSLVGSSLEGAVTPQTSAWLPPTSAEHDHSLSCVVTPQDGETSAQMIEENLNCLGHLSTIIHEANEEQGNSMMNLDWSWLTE
The note with it: at 0.1 µM.

Experiment [7] addresses T2, Inhibitor of nuclear factor kappa-B kinase subunit alpha (Homo sapiens). The conditions noted are these: at 1 µM.
The target of experiment [8] is T3, Inhibitor of nuclear factor kappa-B kinase subunit beta (Homo sapiens) (UniProt O14920).
T3 sequence (whole entry): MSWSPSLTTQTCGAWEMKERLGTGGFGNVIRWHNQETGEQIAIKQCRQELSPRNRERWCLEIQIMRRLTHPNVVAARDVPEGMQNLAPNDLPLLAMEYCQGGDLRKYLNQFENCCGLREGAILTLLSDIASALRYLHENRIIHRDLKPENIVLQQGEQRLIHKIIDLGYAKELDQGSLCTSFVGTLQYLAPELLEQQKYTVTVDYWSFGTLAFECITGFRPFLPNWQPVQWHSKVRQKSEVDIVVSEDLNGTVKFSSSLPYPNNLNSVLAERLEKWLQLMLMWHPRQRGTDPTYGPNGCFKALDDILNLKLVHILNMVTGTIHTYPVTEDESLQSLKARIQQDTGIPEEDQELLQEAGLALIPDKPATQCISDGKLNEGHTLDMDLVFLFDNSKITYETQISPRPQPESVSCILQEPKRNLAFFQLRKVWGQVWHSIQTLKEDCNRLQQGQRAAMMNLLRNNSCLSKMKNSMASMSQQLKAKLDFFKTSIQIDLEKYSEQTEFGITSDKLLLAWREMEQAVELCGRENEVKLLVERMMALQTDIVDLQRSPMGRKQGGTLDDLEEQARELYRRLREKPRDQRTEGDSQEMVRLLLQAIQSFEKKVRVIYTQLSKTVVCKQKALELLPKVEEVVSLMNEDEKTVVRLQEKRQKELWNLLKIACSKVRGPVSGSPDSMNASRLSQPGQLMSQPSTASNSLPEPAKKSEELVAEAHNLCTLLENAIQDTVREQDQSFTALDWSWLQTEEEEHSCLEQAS
The note with it: at 0.1 µM.

The target in experiment [9] is T3, Inhibitor of nuclear factor kappa-B kinase subunit beta (Homo sapiens). The conditions noted are these: at 1 µM.
In experiment [10] the target is T4, Inhibitor of nuclear factor kappa-B kinase subunit epsilon (Homo sapiens) (UniProt Q14164).
T4 sequence (whole entry): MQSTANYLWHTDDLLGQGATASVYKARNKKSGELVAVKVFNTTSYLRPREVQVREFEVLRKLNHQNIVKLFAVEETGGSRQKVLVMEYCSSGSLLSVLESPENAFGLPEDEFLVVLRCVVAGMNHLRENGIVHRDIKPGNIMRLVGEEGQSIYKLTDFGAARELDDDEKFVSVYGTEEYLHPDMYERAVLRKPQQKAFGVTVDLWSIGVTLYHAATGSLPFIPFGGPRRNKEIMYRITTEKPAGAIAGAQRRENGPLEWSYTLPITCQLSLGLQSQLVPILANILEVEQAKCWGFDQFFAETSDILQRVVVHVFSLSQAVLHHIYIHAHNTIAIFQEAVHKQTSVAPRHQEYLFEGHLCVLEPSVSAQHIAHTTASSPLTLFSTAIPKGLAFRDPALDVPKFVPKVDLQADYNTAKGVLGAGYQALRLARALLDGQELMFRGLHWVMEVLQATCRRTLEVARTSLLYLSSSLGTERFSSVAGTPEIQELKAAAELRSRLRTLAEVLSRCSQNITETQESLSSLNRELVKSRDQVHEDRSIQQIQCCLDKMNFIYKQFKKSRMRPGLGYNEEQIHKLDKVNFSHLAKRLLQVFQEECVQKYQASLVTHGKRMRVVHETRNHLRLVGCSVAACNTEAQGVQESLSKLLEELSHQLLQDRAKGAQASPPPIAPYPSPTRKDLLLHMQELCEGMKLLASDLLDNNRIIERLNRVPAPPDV
The note with it: at 0.1 µM.

Experiment [11] has as its target T4, Inhibitor of nuclear factor kappa-B kinase subunit epsilon (Homo sapiens). The conditions noted are these: at 1 µM.
The target of experiment [12] is T5, Serine/threonine-protein kinase Nek1 (Homo sapiens) (UniProt Q96PY6).
T5 sequence (whole entry): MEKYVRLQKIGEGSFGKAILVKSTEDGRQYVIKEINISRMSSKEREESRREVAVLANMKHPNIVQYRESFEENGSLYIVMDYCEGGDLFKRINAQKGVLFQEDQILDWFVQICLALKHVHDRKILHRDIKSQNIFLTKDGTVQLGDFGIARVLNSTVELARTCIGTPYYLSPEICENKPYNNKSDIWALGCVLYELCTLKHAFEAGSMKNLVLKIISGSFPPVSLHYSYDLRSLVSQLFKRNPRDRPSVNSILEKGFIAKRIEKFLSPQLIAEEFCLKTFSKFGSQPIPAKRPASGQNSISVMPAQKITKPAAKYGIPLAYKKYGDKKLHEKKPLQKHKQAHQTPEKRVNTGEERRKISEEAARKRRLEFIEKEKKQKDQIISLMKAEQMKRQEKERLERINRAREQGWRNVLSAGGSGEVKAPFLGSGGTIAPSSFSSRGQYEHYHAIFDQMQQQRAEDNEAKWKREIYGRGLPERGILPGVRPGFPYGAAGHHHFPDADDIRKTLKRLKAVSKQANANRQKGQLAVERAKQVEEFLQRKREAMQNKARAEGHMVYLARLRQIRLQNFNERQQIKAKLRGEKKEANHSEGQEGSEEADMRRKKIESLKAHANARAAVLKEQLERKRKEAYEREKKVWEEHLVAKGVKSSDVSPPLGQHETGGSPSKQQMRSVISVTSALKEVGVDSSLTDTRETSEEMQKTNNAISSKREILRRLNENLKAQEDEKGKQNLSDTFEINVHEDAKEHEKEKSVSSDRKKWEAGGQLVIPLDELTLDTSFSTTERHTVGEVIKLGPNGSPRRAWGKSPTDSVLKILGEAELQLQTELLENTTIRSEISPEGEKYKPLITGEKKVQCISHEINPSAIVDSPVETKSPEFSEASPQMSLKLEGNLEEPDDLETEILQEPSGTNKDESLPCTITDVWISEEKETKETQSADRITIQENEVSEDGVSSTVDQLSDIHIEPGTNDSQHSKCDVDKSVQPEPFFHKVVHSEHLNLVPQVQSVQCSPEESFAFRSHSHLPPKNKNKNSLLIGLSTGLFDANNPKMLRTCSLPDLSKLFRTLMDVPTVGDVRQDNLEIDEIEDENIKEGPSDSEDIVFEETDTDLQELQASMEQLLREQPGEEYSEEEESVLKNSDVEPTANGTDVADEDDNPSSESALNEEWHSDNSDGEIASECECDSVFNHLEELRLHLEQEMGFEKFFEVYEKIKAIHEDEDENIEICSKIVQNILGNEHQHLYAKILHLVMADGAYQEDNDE
The note with it: at 0.1 µM.

The target in experiment [13] is T5, Serine/threonine-protein kinase Nek1 (Homo sapiens). The note with it: at 1 µM.
Experiment [14] addresses T6, Serine/threonine-protein kinase Nek2 (Homo sapiens) (UniProt P51955).
T6 sequence (whole entry): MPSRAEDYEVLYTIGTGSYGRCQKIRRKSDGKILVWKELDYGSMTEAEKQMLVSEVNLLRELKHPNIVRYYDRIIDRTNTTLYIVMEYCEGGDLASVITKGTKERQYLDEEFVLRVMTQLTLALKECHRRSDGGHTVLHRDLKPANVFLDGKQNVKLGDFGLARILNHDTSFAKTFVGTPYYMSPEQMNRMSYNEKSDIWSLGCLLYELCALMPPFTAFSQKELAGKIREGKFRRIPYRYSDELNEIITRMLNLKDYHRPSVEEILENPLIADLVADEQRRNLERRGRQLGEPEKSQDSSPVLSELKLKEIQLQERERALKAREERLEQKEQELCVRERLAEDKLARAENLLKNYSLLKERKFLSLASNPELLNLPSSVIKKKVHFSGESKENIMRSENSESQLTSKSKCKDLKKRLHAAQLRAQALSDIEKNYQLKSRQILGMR
The conditions noted are these: at 0.1 µM.

Experiment [15] addresses T6, Serine/threonine-protein kinase Nek2 (Homo sapiens). The note with it: at 1 µM.
Experiment [16] addresses Serine/threonine-protein kinase Nek6 (Homo sapiens) (UniProt Q9HC98). The note with it: at 0.1 µM.
For experiment [17] the target is unchanged. The conditions noted are these: at 1 µM.
In experiment [18] the target is Serine/threonine-protein kinase Nek7 (Homo sapiens) (UniProt Q8TDX7). The conditions noted are these: at 0.1 µM.
Experiment [19] has the same target. The conditions noted are these: at 1 µM.
In experiment [20] the target is T7, Serine/threonine-protein kinase Nek9 (Homo sapiens) (UniProt Q8TD19).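 Also: reported value is the mean percent inhibition of NEK9.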
T7 sequence (whole entry): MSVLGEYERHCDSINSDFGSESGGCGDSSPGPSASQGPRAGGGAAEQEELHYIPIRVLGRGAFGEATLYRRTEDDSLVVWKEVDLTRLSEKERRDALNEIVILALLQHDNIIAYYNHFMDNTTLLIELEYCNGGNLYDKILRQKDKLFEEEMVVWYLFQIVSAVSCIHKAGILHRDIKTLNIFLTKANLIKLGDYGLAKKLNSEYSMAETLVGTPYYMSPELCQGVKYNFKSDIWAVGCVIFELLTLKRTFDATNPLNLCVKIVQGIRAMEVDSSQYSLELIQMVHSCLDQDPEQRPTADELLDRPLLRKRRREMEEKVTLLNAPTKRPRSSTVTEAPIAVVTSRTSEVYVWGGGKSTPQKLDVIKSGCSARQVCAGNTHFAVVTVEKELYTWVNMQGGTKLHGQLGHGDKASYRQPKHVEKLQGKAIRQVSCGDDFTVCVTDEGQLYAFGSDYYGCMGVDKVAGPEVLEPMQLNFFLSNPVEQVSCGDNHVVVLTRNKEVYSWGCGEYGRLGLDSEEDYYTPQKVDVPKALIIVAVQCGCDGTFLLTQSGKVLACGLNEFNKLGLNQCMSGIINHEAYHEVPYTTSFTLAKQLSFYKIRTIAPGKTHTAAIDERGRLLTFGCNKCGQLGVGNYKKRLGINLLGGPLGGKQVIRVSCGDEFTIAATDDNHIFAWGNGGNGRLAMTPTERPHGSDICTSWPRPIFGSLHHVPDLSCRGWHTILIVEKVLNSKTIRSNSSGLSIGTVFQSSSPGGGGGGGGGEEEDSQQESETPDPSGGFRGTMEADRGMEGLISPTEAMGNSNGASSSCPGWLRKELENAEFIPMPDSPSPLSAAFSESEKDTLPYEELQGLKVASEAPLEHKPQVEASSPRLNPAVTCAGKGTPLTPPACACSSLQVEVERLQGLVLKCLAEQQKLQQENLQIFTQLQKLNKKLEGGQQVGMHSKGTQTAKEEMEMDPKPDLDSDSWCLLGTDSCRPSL
The conditions noted are these: at 0.1 µM.

Casein kinase II subunit alpha (Homo sapiens), sequence (P68400 whole entry, looked up): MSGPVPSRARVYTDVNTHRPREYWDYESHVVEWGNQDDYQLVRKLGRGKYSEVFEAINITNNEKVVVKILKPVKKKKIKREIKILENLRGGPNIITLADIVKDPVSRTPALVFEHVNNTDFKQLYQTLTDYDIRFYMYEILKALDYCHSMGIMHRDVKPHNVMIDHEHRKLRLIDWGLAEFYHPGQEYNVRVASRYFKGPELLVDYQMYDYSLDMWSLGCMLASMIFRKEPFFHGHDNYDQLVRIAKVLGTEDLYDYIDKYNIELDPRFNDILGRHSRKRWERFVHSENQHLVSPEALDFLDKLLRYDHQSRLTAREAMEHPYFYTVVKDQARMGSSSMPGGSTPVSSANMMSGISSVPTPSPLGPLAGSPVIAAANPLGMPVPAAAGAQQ
Serine/threonine-protein kinase Nek7 (Homo sapiens), sequence (Q8TDX7 whole entry, looked up): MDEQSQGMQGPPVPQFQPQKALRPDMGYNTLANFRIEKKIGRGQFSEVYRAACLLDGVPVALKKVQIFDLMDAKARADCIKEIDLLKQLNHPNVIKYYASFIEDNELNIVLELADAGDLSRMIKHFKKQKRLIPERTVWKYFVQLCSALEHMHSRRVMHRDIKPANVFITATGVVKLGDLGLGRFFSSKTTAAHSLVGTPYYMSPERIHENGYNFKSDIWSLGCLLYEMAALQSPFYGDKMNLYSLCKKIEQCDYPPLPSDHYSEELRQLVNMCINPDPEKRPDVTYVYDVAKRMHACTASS
Serine/threonine-protein kinase Nek6 (Homo sapiens), sequence (Q9HC98 whole entry): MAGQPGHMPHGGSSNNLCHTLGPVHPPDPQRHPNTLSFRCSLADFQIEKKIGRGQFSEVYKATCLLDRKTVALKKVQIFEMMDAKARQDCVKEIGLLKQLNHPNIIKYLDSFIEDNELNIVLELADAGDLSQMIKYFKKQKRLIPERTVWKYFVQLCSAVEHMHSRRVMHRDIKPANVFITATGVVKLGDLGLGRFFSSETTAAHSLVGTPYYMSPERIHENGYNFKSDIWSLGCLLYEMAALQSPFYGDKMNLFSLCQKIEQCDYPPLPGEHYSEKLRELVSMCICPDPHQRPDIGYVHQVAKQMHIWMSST
Sphingosine kinase 1 (Homo sapiens), sequence (Q9NYA1 whole entry): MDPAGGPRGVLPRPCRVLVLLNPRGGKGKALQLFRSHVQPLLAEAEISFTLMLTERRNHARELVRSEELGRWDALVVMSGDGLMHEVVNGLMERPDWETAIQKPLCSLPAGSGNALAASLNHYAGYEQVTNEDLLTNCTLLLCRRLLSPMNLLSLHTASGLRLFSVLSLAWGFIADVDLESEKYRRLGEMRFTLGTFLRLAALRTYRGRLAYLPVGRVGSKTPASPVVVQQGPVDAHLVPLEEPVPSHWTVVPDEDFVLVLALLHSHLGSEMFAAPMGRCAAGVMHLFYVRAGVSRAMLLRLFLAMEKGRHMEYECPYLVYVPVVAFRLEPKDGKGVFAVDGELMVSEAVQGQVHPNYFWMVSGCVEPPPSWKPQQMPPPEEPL

Take `COc1ccccc1-c1cc(/C=C2\C(=O)Nc3ncc(Br)cc32)cc(Br)c1O`: the inhibition (as a rule, the relative decrease from the control value, in per cent) in experiment [1] was -2.44%; in [2], 2.31%; in experiment [3] it was 0.1%; in experiment [4], 1.59%; in [5] it was 3.83%; in experiment [6], 0.19%. In addition, the inhibition in [7] was 0.71%; in [8], 5.58%; in [9], -0.48%; in [10] it was 10.9%; in experiment [11], 12.5%; in experiment [12], 2.67%. In addition, the inhibition was 0.39% in experiment [13]; 6.8% in [14]; 6.16% in [15]; 3.44% in experiment [16]; 0.04% in [17]; 6.5% in experiment [18]. Besides, the inhibition was 3.62% in experiment [19] and 3.73% in experiment [20].

These data come from ChEMBL document CHEMBL1961873, “Compounds: GSK PKIS; Assays: Nanosyn kinase panel” (2012).
